Screening results from PubChem BioAssay.
IL-1B inflam inh: qHTS for Inhibitors of Inflammasome Signaling: IL-1-beta AlphaLISA Primary Screen; activity change, % at 57.5 µM; THP-1 LPS/ATP IL-1B secretion, AlphaLISA, 16 h; active compounds read low; 360,000 compounds, 4.7% hits; in the data active means activity change below about -50%; inconclusive means mostly about -30% to -49%
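THP-1 cells pretreated 1 hr with compounds (up to 57.5 uM final), then stimulated with LPS (250 ng/mL final) plus ATP (1.25 mM final); secreted IL-1B measured by AlphaLISA after 16 hr, decreased signal indicating inhibition.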
HT1080NT lethal: qHTS for induction of synthetic lethality in tumor cells producing 2HG: qHTS for the HT-1080-NT fibrosarcoma cell line; HT-1080-NT fibrosarcoma viability, CellTiter-Glo ATP luminescence, 48 h; Potency, µM (highest dose often 46.1 µM), for inactives: at the highest dose activity, negative = less viability, most hits filed as cytotoxic; 360,000 compounds, 1.6% hits; AID 686970, 2013;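 further: NT is the 2HG producing partner of a matched IDH1 knockdown line; potency means the concentration at half of the fitted maximal effect; 0% = DMSO-treated cells and -100% = media-only wells without cells; nearly all actives have a fitted effect of over 55% in size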
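HT-1080-NT; 750 cells/well; 5% FBS RPMI; 48 h compound, 37 degrees C; CellTiter-Glo luminescence; curve fitting and curve-class assignment.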
DT40 TDP1 CPT: qHTS for Inhibitors of human tyrosyl-DNA phosphodiesterase 1 (TDP1): qHTS in cells in presence of CPT; chicken DT40 Tdp1-/-;hTDP1 cells + 20 nM CPT, ATP luminescence, 48 h; Potency, µM (titrated, usually from 46.2 µM), inactives show at the top dose activity change, negative = growth inhibition, most hits filed as inhibitors; 420,000 compounds, 12% hits; AID 686979, 2013; further: potency means the concentration at half of the fitted maximal effect; nearly all actives have a fitted effect of over 55% in size
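Chicken DT40 Tdp1-/- cells complemented with human TDP1, 400 cells/well, exposed to compounds plus 20 nM camptothecin for at least 48 h at 37 C; viability read as ATP content by CellTiter-Glo luminescence.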
TDP1 cell noCPT: qHTS for Inhibitors of human tyrosyl-DNA phosphodiesterase 1 (TDP1): qHTS in cells in absence of CPT. AID 686978, 2013. DT40 Tdp1-/- hTDP1 cells, no CPT, ATP luminescence, 48 h. Potency, µM (titrated, usually from 46.2 µM), for inactives: at the top dose activity change, negative = growth inhibition, most hits filed as inhibitors. 420,000 compounds, 15% hits; further: potency means the concentration at half of the fitted maximal effect; nearly all actives have a fitted effect of over 55% in size
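Growth kinetics read by CellTiter-Glo luminescence after ≥48 hr at 37 °C. Cells: DT40 Tdp1-/- stably carrying human TDP1, 400 per well, compound exposure in the absence of CPT (DMSO vehicle).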
HT1080 IDH1KD tx: qHTS for induction of synthetic lethality in tumor cells producing 2HG: qHTS for the HT-1080-IDH1KD cell line; Potency, µM (titrated, usually from 46.1 µM), inactives show at the highest dose activity, negative = toxicity, hits mostly cytotoxic; HT-1080 IDH1 knockdown viability, ATP luminescence, 48 h; 360,000 compounds, 2% hits;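 further: potency means the concentration at half of the fitted maximal effect; 0% = DMSO wells and -100% = cell-free medium wells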
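Cytotoxicity counter-line: IDH1KD HT-1080, 48 h, CellTiter-Glo. Curves classed by r2, magnitude and activity.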
uPA generation: qHTS for Inhibitors of Cell Surface uPA Generation. cell surface uPA generation assay, qHTS. Potency, µM (top dose mostly 38.3 µM), inactives show at the highest dose activity change, negative = inhibition, most hits filed as inhibitors. 330,000 compounds, 0.31% hits; active means well fitted inhibition curve with a large enough effect; inconclusive means small, poorly fitted or top-dose-only effect; inactive means no such curve, though single readings can be large or run the other way; tested in mouse RAW 264.7 cells; further: potency means the concentration at half of the fitted maximal effect; nearly all actives have a fitted effect of over 55% in size
* marks the source's active call; other numbers are inactive results; ? = inconclusive; · = no result given; [ ] = another dose, or the depositor's remark. Hits are enriched below; roughly 19% of the tested compounds scored in any of these assays. Unless noted, the call rests on the fitted dose curve; in most records, active means well fitted curve in the direction sought with a large enough effect; inconclusive means small, poorly fitted or top-dose-only effect, or another doubt; inactive means no such curve, though single readings can be large; an effect the other way counts as inactive or inconclusive. Unless noted, on the % scale 0 is the no-effect control and ±100 the full control effect.

SMILES	IL-1B inflam inh	HT1080NT lethal	DT40 TDP1 CPT	TDP1 cell noCPT	HT1080 IDH1KD tx	uPA generation
CCOC(=O)C1(Cc2ccc(Cl)cc2)CCN(C(=O)c2sc(C)nc2C)CC1	?	-5%	12µM*	9.2µM*	-25%	?
O=C1CC(c2ccccc2)Oc2cc(O)ccc21 (configuration not stated)	-27	-1%	7%	4%	-22%	-1%
O=c1[nH]nnc2c1ncn2C1OC(CO)C(O)C1O (configuration not stated)	7	-17%	?	?	?	·
COc1ccccc1NCCC(=O)OCC(=O)Nc1ccccc1F	-3	1%	-13%	-18%	2%	2%
CCC(CO)Nc1ncnc2c1cnn2-c1ccc(C)cc1 (configuration not stated)	·	·	-6%	-28%	·	·
CC1CCCCC1N1CN=C(Nc2nc3ccccc3s2)NC1 (configuration not stated)	29	-5%	21µM*	?	-14%	·
Cc1ccc(C(=O)Nc2ccc(N3CCOCC3)nc2N2CCOCC2)cc1	·	-2%	-6%	?	1%	-3%
COCC(=O)N1CCC2(CC1)CN(c1ccccc1)C2	·	·	?	-17%	·	·
O=C(NCCc1ccccc1)c1ccc(NCC2CCCO2)c([N+](=O)[O-])c1 (configuration not stated)	-4	2%	-27%	?	0%	-8%
COc1ccc(-c2noc(N3CCC(C(=O)N4CCN(c5ccccc5OC)CC4)CC3)n2)cc1	·	·	10µM*	8.2µM*	·	·
COc1ccc(C)cc1N(CC(=O)Nc1cccc(N(C)S(C)(=O)=O)c1)S(C)(=O)=O	31	?	21µM*	?	?	-29%
COc1ccc(/C=N/NC(=O)c2[nH]nc3c2CCc2ccccc2-3)cc1OC	116	-24%	6.5µM*	2.6µM*	?	?
CCCCNC(=O)c1onc(CSc2ccc(F)c(F)c2)c1C(=O)NCCCC	-16	1%	16µM*	?	6%	12%
CCOc1ccc(CNC(=O)c2cnc3sc(N4CCC(C)CC4)nn3c2=O)cc1OC	·	·	?	1%	·	·
CN(Cc1cc(-c2ccccc2)on1)C(=O)c1cc(COc2c(F)cccc2F)on1	-11	-1%	10µM*	?	-15%	-1%
CCOc1ccccc1NC(=O)N1CCc2c(sc3c2CCCC3)C1c1ccccc1 (configuration not stated)	·	·	?	23µM*	·	·
Cc1ccc(CNS(=O)(=O)c2ccc(-n3cccn3)cc2)cc1	7	0%	?	?	-1%	·
COc1cc(C(=O)NCCOc2cc(C)ccc2C(C)C)cc(OC)c1OC	-63*	?	?	12µM*	?	-14%
COc1ccc(S(=O)(=O)Nc2ccc3c(c2)OCO3)cc1	-1	-17%	-27%	?	-26%	-7%
Cc1cc(-c2ccccc2)nc(N/N=C/c2ccccc2)n1	-7	0%	21µM*	23µM*	-7%	-13%
CCCCCCCC/C=C\CCCCCCCC(=O)NCc1ccc(O)c(OC)c1	·	·	3.3µM*	?	·	·
Cc1c(C(=O)Nc2cccc(Cl)c2)sc2nc3n(c(=O)c12)N=C(c1cccc(Br)c1)CS3	·	·	-17%	-14%	·	·
COC(=O)c1ccc(NC(=O)c2nc(SCc3ccccc3F)ncc2Cl)cc1	·	·	?	18µM*	·	·
O=C(NC1CCCCCCC1)C1c2ccccc2C(=O)N1Cc1cccs1 (configuration not stated)	-5	-4%	13µM*	?	-9%	1%
CN(C)CCNC(=O)c1cccc(-c2cccc3nccn23)c1	?	1%	-19%	-6%	27%	·
SMILES	IL-1B inflam inh	HT1080NT lethal	DT40 TDP1 CPT	TDP1 cell noCPT	HT1080 IDH1KD tx	uPA generation
Cc1oc(-c2cccc(Cl)c2)nc1Cn1c(SCc2ccccc2F)nc2ccncc21	·	·	16µM*	23µM*	·	·
CCOc1ccc(NC(=O)CSc2oc(-c3cccs3)nc2S(=O)(=O)c2ccc(Cl)cc2)cc1	·	·	18µM*	13µM*	·	·
COc1ccc(C2C3=C(CC(C)(C)CC3=O)Oc3ncn(Cc4ccccc4)c(=N)c32)cc1 (configuration not stated)	-55*	?	?	-49%	?	·
Cc1ccc(-c2cc3nc(NCCOc4ccccc4Cl)n(C)c(=O)c3s2)cc1	12	4%	?	-21%	9%	·
COc1ccc(N2CCN(C(=O)CCNC(=O)c3ccccc3)CC2)cc1	9	12%	-6%	-1%	0%	2%
COc1ccccc1-c1c(-c2ccc(OCC(=O)NN)cc2O)n[nH]c1C(F)(F)F	-23	-6%	9.2µM*	13µM*	-4%	5%
Nc1sc(-c2ccccc2)cc1C(=O)N1CCN(c2ccccc2)CC1	-26	-27%	?	?	-2%	·
COc1cc(SC)ccc1C(=O)OCc1nc2ccsc2c(=O)[nH]1	-4	0%	8.2µM*	9.2µM*	-1%	30%
COc1ccc(CCN(C)CCCN2CCc3cc(OC)c(OC)cc3CC2=O)cc1OC	·	·	1%	-20%	·	·
COc1ccc2nc(C)cc(N3CCN(c4ccccc4)CC3)c2c1	-65*	?	21µM*	18µM*	-27%	1%
COc1ccc2[nH]cc(CCNc3cc(-c4ccc(C(=O)N(C)C)cc4)ncn3)c2c1	·	·	?	-17%	·	·
CCOC(=O)[C@]12CCC=C1N(Cc1ccco1)C(=O)[C@H](CC(=O)NCCCOC)C2	-13	21%	1%	-24%	10%	·
CC1C(c2ccccc2)N(C)C(c2ccccc2)C(C)C1(O)C#Cc1ccccc1 (configuration not stated)	-65*	-7%	9.2µM*	10µM*	?	1%
O=C(CN1CCCC1)N1c2ccccc2Sc2ccc(C(F)(F)F)cc21	-3	-7%	?	?	-2%[9.24 µM]	9%
NC(=O)/C=C\c1cn(-c2ccccc2)nc1-c1ccc2c(c1)OCCO2	-60*	-2%	?	?	-1%	0%
CCOC(=O)N1CCN(C(=O)CS(=O)(=O)c2cn(Cc3ccccc3Cl)c3ccccc23)CC1	4	-3%	?	?	-4%	4%
COc1ccc(OC)c(/C=N/NC(=O)c2cc3c(OC)cccc3[nH]2)c1	-29	-3%	-22%	?	-7%	3%
O=C(NCc1ccccc1Cl)C1CCC(CNc2c(N3CCOCC3)c(=O)c2=O)CC1 (configuration not stated)	-5	6%	-5%	-7%	4%	2%
